This is a sample that favours compounds with a hit; in the whole collection about 11% have one here.
15-hLO inh: 15-hLO (ALOX15) enzyme inhibition; purified 15hLO-1, xylenol orange hydroperoxide absorbance; Potency, µM (series often up to 57.1 µM), without a hit: at the top dose activity change, negative = inhibition, most hits filed as inhibitors; hit rate 1.4% among 74,000; AID 887; further: nearly all actives have a fitted effect of over 55% in size
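40 nM 15hLO-1 + cpd, 15 min RT; start w/ 50 uM AA (final), 6 min RT; stop/detect w/ 200 uM XO + 300 uM Fe(II) in 50 mM H2SO4, 30 min; A573/A405. Buffer 25 mM Hepes pH 7.5, 0.01% Triton X-100. No-enzyme wells as negative control.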
Bst PK mod: pyruvate kinase (B. stearothermophilus) modulation; purified pyruvate kinase, luminescence ATP production; ribose 5-phosphate activator present at AC10; Potency, µM; hit rate 1.2% among 51,000; AID 361; in the data active means potency below about 11 µM; inconclusive means mostly about 12 µM to 25 µM;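 the screen sought inhibitors and activators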;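 further: scaled between full activation by ribose 5 phosphate and full inhibition by luteolin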
Luciferase inh: blocks Photinus pyralis firefly luciferase activity | P08659 | purified firefly luciferase, luminescence, 8 min | Potency, µM (highest dose often 57.1 µM), for the others: at the top dose activity change, negative = inhibition, usual class: inhibitors | hit rate 2.2% among 72,000; further: nearly all actives have a fitted effect of over 40% in size
Target sequence (P08659 whole entry, looked up): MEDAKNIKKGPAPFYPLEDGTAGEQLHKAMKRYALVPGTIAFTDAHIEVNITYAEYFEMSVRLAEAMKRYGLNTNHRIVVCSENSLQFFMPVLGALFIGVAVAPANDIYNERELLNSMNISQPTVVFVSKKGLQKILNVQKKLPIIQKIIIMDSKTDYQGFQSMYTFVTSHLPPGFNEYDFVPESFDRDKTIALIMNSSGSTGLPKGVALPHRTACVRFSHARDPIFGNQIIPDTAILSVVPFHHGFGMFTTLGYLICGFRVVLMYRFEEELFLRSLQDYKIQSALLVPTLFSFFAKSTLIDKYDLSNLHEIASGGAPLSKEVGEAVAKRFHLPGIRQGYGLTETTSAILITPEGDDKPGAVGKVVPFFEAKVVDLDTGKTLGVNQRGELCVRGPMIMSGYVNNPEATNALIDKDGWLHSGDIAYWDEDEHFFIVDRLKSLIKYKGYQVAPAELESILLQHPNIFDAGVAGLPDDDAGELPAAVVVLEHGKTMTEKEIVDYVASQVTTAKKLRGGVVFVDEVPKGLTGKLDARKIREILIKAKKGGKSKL
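qHTS concentration-response profiling: light output of P. pyralis luciferase with luciferin and 10 uM ATP, imidazole buffer pH 7.2. Read by luminescence after 8-min room-temperature incubation.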
HADH2 inh: inhibitors of human HADH2 dehydrogenase | recombinant HADH2, NADH fluorescence, beta-hydroxybutyryl-CoA | Q99714 | AID 886 | Potency, µM (doses to about 57.1 µM), inactives show top-dose activity change, negative = inhibition, actives largely listed as inhibitors | hit rate 3.4% among 73,000; further: nearly all actives have a fitted effect of over 60% in size
Target sequence (Q99714 whole entry, looked up, one chain of several): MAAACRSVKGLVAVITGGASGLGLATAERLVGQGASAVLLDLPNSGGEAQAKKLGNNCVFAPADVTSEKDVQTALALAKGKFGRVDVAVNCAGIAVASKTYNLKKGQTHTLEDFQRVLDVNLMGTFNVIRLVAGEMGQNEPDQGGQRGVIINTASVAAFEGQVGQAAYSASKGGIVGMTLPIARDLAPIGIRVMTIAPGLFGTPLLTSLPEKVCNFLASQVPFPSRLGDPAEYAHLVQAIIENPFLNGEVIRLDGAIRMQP
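Read-out: 360 nm excitation, 450 nm emission, kinetic over 4 min. Conditions: His-tagged human HADH2 20 nM, pH 9.0 Tris with Tween-20, 1 mM NAD+, 90 uM beta-hydroxybutyryl-CoA.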
HSD17B inhib: blocks hydroxysteroid 17-beta dehydrogenase activity; Q99714; recombinant HSD17B10, NADH fluorescence kinetic; Potency, µM (doses to about 57.1 µM), inactives show top-dose activity change, negative = inhibition, actives largely listed as inhibitors; hit rate 7.6% among 75,000; AID 893;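 further: the protocol describes HADH2 (HSD17B10) and not the HSD17B4 of the title; nearly all actives have a fitted effect of over 70% in size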
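Enzyme plus compound, 15 min room temperature; substrate mix added (NAD+ 1 mM, beta-hydroxybutyryl-CoA 90 uM final); plates read kinetically for NADH fluorescence. HADH2 was His-tagged, E. coli-derived, 20 nM.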
ERK AVP block: vasopressin-driven ERK pathway inhibition | HEK293-V1b, vasopressin-stimulated pERK AlphaScreen | Potency, µM (doses to about 57.5 µM), without a hit: top-dose activity, negative = inhibition, usual class: inhibitors | hit rate 0.99% among 72,000; further: nearly all actives have a fitted effect of over 55% in size
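Phosphorylated ERK1/2 detected via AlphaScreen bead proximity in lysates of V1b-expressing HEK293 cells given 25 nM vasopressin for 5 min after 30 min compound exposure (37 °C). AC50 from Hill equation; basal DMSO 0%, vasopressin 100%.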
Numbers without * were called inactive; i = inactive; ? = inconclusive; · = not tested or not shown; [ ] = remark or other dose. Unless noted, the call rests on the fitted dose curve; in most records, active means well fitted curve in the direction sought with a large enough effect; inconclusive means small, poorly fitted or top-dose-only effect, or another doubt; inactive means no such curve, though single readings can be large; an effect the other way counts as inactive or inconclusive. Unless noted, on the % scale 0 is the no-effect control and ±100 the full control effect; potency means the concentration at half of the fitted maximal effect.

SMILES	15-hLO inh	Bst PK mod	Luciferase inh	HADH2 inh	HSD17B inhib	ERK AVP block
Cc1nc2cc(NC(=O)N3c4ccccc4CC3C)ccc2n1C (stereo not given)	10%	9.5*	5µM*	5%	6%	-10%
CC(C)c1cc(C(F)(F)F)n2nc(C(=O)Nc3ccc4c(c3)OCO4)cc2n1	2%	·	20µM*	-5%	1%	-3%
COCCn1c(=O)c(-c2ccc(OC)cc2)nc2cnc(N3CCOCC3)nc21	-6%	·	0%[11.4 µM]	-5%	13µM*	13%
CC(C)C(=O)N(c1ccc2oc(=O)sc2c1)S(=O)(=O)c1cccs1	20µM*	>57	-2%	?	32µM*	-15%
COc1ccc(OC)c(NS(=O)(=O)c2ccc3c(c2)CCC(=O)N3)c1	4%	>57	1%	8%	-1%	-13%
CC(=O)N1CCC2(CCCN(c3ccccc3)C2)CC1	7%	·	1%[11.4 µM]	0%	8%	4%
CC(=O)N1CCC2(CC1)CCN(c1ccccc1)CC2	0%	·	2%[11.4 µM]	-14%	2%	28%
CCCn1c(-c2ccc(OC)cc2)nc2ccccc21	0%	·	-5%	2%	-16%	-25%
COCCn1c(=O)c(-c2cccc(C#N)c2)nc2cnc(N3CCOCC3)nc21	-29%	·	-4%[11.4 µM]	73%	20µM*	3%
COc1ccc(NC(=O)c2cc(C(C)C)on2)cc1OC	-2%	·	-12%	-5%	1%	55%
COc1ccc(-c2cc(C(=O)OCC(=O)N3CCCC3)c3ccccc3n2)cc1	-23%	10*	20µM*	19%	·	?
COc1ccc(COC(=O)N/N=C2/C[C@@H](O)[C@@H](O)[C@@H]3[C@@H]4C(=O)N(c5cccc(Oc6ccccc6)c5)C(=O)[C@H]4CC[C@@H]23)cc1	3%[11.4 µM]	·	-1%[11.4 µM]	7%[11.4 µM]	-2%[11.4 µM]	-9%[11.5 µM]
Nc1ccc2oc(-c3cccc(Br)c3)nc2c1	13%	·	7.9µM*	?	?	8%
CC(C)(C)CC(C)(C)c1ccc(O)c(C[N+](C)(C)[O-])c1	-23%[11.4 µM]	·	2%[11.4 µM]	4%[11.4 µM]	-6%[11.4 µM]	-6%[11.5 µM]
COCCn1c(=O)c(-c2cc(F)cc(F)c2)nc2cnc(N3CCOCC3)nc21	0%	·	2%[11.4 µM]	31%	138%	-10%
COCCNc1oc(-c2ccc(F)cc2)nc1C#N	·	i	-4%[25.5 µM]	·	·	·
CC(C)C[C@@H](CC(=O)N[C@@H](CCCN)CC(=O)N[C@@H]1CCNC[C@H]1C(=O)N[C@H](CC(=O)N[C@@H](CCC(=O)O)CC(=O)O)CC(C)C)NC(=O)[C@@H]1CNCC[C@H]1N	·	·	·	-15%	·	·
O=C(c1cccnc1)N1CCCc2ccccc21	-5%[11.4 µM]	·	-8%	?	5%	-32%
O=C(O)C[C@@H](C(=O)O)C1c2ccccc2-c2ccccc21	5%[11.4 µM]	·	1%[11.4 µM]	11%[11.4 µM]	-2%[11.4 µM]	-14%[11.5 µM]
C[C@]12CCC(=O)C=C1CC[C@@H]1[C@@H]2CC[C@@]2(C)[C@H]1CC[C@]2(O)C(=O)CO	6%	>26	-1%[25.5 µM]	-3%	25µM*	-16%
CCOC(=O)c1c(C)n(C)c2ccc(O)c(CN(C)C)c12	-5%	>57	-2%	12%	-6%	-14%
N#Cc1c(N)oc(-c2ccccc2)c1-c1ccccc1	?	>57	2%	?	13µM*	-18%
COc1ccc(C)cc1NC(=O)CCC(=O)Nc1ccc2nc(N3CCN(C)CC3)cc(C)c2c1	-3%	>57	-6%	32µM*	16µM*	-2%
CCCCc1c(O)n2c(nc3ccccc32)[nH]c1=O	-3%	>57	-8%	-5%	2%	-12%
CCCCN1CSC(=S)N(Cc2ccccc2)C1	?	·	2%[11.4 µM]	?	-18%[11.4 µM]	-11%[11.5 µM]
SMILES	15-hLO inh	Bst PK mod	Luciferase inh	HADH2 inh	HSD17B inhib	ERK AVP block
CC(=O)OC1CC[C@]2(C)C(=CCC3C4CCC(C(C)CCCC(C)C)[C@]4(C)CCC32)C1 (stereo not given in full)	-28%	·	·	·	1%	9%
CN(C)S(=O)(=O)c1ccc(C(=O)Nc2ccc(OCC(=O)N3CCOCC3)cc2)cc1	3%	·	16µM*	5%	-4%	-9%
COc1ccccc1-c1cc(C(F)(F)F)nc(NCc2ccco2)n1	?	>57	-1%	-16%	25µM*	56%
Cc1ccc(C)c(N)c1	5%	·	·	1%	5%	18%
COc1ccc(-c2cc(-c3ccccc3O)[nH]n2)cc1OC	?	·	4µM*	-9%	-22%	?
CSc1c(C#N)c(N)c(C#N)c2c1COC(C)(C)C2	-2%	>57	1%	?	25µM*	-26%
CC1=C(/C=C/C(C)=C/C=C/C(C)=C/C=C/C=C(C)/C=C/C=C(C)/C=C/C(=O)[C@]2(C)CC(O)CC2(C)C)C(C)(C)CC(O)C1 (stereo not given in full)	3.2µM*	·	·	·	-1%	-2%
O=C(c1ccncc1)N1CCC2(CC1)CN(c1ccccn1)C2	?	·	1%[11.4 µM]	-14%	20µM*	-20%
O=C(c1ccco1)N1CCN(c2ncnc3c(-c4ccccc4)nsc23)CC1	-19%	·	-25%	?	32µM*	25µM*
CNc1oc(-c2ccc(OCc3ccccc3)cc2)nc1C#N	7%	i	-1%	-22%	7.9µM*	-25%
CC(Cc1ccccc1)C(=O)NCCc1c[nH]c2ccccc12 (stereo not given)	?	·	·	0%	?	?
c1ccc(-n2ncc3c(NCc4ccco4)ncnc32)cc1	?	·	-30%	-10%	32µM*	?
COc1cc2c(C(=O)NCc3ccc(C)o3)cn(CC(C)C)c(=O)c2cc1OC	-2%	>57	-3%	0%	-6%	13%
CCCCNc1nc(SC)nc2nc[nH]c12	9%[11.4 µM]	·	-1%[11.4 µM]	-4%[11.4 µM]	4%[11.4 µM]	-14%[11.5 µM]
OCc1ccccc1O[C@H]1OC(CO)C(O)C(O)C1O (stereo not given in full)	1%	·	·	·	3%	6%
O=c1c(-c2ccc(Cl)cc2)nc2cnc(N3CCNCC3)nc2n1CCc1ccccc1	-6%	·	-1%[11.4 µM]	13%	?	0%
COc1ccc(O)c(-c2cc(-c3cccc(Br)c3)n[nH]2)c1	?	·	-26%	-18%	-11%	?
COc1ccccc1-c1cc(Nc2ccn[nH]2)ncn1	10%	·	-14%[2.29 µM]	16%	2%	?

Screens (PubChem BioAssay)
